PubChem BioAssay
Where “and” joins values, the source holds several entries; their conditions need not be identical. Equal values may be shown once. For some assays here: Results with a measured potency or affinity are listed apart. Some compounds were tested as several samples or in several runs, with calls that do not always agree. Calls of active or inactive are those of the source. Unless noted, no rule for the calls is given here.

Legend:
[1] = antimalarial activity against Dd2 strain (AID 2302;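 active = growth inhibition above 50% at the single 2 µM test dose, taken to imply half-maximal potency below 2 µM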;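 also: 0% = DMSO untreated growth and 100% = chloroquine plus artemisinin killed control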); conditions: P. falciparum Dd2 in RBCs, LDH growth readout, 72 h; at 2 µM; stronger effect = higher value
[2] = HepG2 cytotoxicity, primary screen, cytotoxicity control for P. falciparum antimalarial project, cell-based, ATP luminescence (AID 2303;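 active = inhibition above 50%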;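 also: 0% = DMSO wells and 100% = digitonin-killed cells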); conditions: HepG2 viability, 24-48 h, at 10 µM, stronger effect = higher value
[3] = target: L-lactate dehydrogenase (Plasmodium falciparum (isolate CDC / Honduras)) (UniProt Q27743); test: PfLDH activity inhibition – cell lysate, 3D7 strain, counter-screen for P. falciparum growth inhibition project (AID 2304);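 also: 0% = vehicle and 100% = reference inhibitor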; conditions: P. falciparum 3D7 crude extract, LDH APAD/NBT absorbance; at 2 µM; stronger effect = higher value
L-lactate dehydrogenase (Plasmodium falciparum (isolate CDC / Honduras)), sequence (Q27743 whole entry, looked up): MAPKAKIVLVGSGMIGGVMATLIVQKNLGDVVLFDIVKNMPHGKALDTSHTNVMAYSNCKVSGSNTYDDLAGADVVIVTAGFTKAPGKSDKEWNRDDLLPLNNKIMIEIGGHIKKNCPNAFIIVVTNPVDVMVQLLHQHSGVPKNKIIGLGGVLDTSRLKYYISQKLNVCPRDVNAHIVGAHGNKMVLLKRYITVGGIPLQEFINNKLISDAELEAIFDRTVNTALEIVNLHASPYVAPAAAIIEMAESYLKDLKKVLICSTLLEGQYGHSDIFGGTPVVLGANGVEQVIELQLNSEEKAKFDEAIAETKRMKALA

[4] = inhibition of 3D7 malaria parasite growth – strain 3D7 (AID 2306);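 also: 0% = DMSO wells and 100% = chloroquine plus artemisinin control wells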; conditions: P. falciparum 3D7 erythrocytic growth, LDH absorbance, 72 h; at 2 µM; stronger effect = higher value
[5] = target: Calcium-dependent protein kinase 1 (Plasmodium falciparum (isolate 3D7)) (UniProt P62344); test: PfCDPK1 kinase inhibitors, biochemical, TCAMS library (AID 1159585; cut-off not given, nearly all actives have IC50 up to about 0.98 µM;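 also: inhibitors leave more ATP so luminescence rises with inhibition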); conditions: recombinant PfCDPK1, Kinase-Glo ATP depletion luminescence
Calcium-dependent protein kinase 1 (Plasmodium falciparum (isolate 3D7)), sequence (P62344 whole entry, looked up): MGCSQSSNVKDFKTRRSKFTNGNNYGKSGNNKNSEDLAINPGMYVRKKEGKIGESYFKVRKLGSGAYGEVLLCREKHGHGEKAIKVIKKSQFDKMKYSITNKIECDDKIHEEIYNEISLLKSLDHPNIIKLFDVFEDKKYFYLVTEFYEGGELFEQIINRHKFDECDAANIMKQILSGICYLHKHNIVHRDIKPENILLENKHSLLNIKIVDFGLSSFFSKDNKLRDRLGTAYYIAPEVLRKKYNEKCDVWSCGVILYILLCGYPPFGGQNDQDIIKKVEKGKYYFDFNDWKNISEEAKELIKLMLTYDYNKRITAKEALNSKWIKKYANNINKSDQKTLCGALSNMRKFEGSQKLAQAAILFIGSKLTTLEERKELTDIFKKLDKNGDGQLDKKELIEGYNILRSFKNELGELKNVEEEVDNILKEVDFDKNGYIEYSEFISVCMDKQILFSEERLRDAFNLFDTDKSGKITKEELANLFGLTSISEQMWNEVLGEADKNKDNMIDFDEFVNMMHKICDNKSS

[6] = target: Plasmodium falciparum protein kinase 6 (PK6, PF3D7_1337100) (UniProt Q8IDW1); test: PfPK6 kinase inhibitors, biochemical, TCAMS library (AID 1159586); conditions: recombinant PfPK6, Kinase-Glo ATP depletion luminescence
Plasmodium falciparum protein kinase 6 (PK6, PF3D7_1337100), sequence (Q8IDW1 1-305): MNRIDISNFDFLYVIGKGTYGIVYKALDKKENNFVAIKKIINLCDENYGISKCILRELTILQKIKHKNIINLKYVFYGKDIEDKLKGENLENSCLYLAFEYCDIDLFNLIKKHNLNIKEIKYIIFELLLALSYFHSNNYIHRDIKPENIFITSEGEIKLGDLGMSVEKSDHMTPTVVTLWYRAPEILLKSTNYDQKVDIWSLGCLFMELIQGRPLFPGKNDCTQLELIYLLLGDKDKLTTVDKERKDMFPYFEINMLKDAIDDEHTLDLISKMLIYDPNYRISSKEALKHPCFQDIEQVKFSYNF

[7] = target: Protein kinase 7 (PK7), Plasmodium falciparum 3D7 (PF3D7_0213400) (UniProt Q7YTF7); test: inhibition of Plasmodium PK7 catalytic activity – biochemical, TCAMS antimalarial set, Kinase-Glo luminescence (AID 1159587); conditions: recombinant PfPK7, Kinase-Glo ATP depletion luminescence
Protein kinase 7 (PK7), Plasmodium falciparum 3D7 (PF3D7_0213400), sequence (Q7YTF7 1-343): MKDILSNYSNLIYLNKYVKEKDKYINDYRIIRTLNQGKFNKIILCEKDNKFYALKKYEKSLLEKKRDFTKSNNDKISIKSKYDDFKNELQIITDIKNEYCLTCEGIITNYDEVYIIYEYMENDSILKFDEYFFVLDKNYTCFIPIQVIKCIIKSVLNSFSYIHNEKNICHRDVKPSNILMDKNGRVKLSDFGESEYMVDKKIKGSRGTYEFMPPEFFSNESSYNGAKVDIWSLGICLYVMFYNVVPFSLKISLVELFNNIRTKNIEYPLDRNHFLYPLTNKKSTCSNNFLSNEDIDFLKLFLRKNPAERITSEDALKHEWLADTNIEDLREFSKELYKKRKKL

[8] = target: Calcium-dependent protein kinase 4 (Plasmodium falciparum (isolate 3D7)) (UniProt Q8IBS5); test: PfCDPK4 kinase inhibitors, biochemical, TCAMS library (AID 1159588; cut-off not given, nearly all actives have IC50 up to about 0.91 µM); conditions: recombinant PfCDPK4, Kinase-Glo ATP depletion luminescence
Calcium-dependent protein kinase 4 (Plasmodium falciparum (isolate 3D7)), sequence (Q8IBS5 whole entry, looked up): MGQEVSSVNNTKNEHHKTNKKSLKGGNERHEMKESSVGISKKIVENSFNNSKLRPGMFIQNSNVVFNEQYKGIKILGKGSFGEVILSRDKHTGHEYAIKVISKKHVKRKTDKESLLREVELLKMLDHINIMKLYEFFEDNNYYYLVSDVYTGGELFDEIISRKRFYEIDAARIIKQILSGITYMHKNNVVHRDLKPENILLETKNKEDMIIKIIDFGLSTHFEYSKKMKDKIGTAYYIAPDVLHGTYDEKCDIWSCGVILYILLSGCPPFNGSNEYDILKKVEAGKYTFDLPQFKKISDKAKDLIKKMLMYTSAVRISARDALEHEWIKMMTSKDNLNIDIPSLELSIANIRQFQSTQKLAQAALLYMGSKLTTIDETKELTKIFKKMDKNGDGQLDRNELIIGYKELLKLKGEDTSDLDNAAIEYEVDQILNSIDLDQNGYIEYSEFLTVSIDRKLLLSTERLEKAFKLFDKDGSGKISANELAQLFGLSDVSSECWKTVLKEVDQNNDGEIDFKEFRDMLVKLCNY

O=C(/C=C/c1c(Cl)cccc1Cl)NC1CCC(CN2CCC(c3c[nH]c4ccccc34)CC2)CC1 (stereo unspecified)
inactive: growth inhibition [1] 42% and 21% | inhibition [3] -4% and 4% | outcome [5] | outcome [6] | outcome [7] | outcome [8]
54% (active) and 39% (inactive): inhibition [2]
active: growth inhibition [4] 93% and 100%

O=C(/C=C/c1cccc2ccccc12)NC1CCC(CN2CCC(c3c[nH]c4ccccc34)CC2)CC1 (stereo unspecified)
45% (inactive) and 53% (active): inhibition [2]
active: growth inhibition [1] 66% and 72% | growth inhibition [4] 101% and 100%
inactive: inhibition [3] 5% and -3% | outcome [5] | outcome [6] | outcome [7] | outcome [8]

CN(C)c1cccc(NC(=O)NC2N=C(c3ccccc3)c3ccccc3N(CC(=O)N(C)c3ccccc3)C2=O)c1 (stereo unspecified)
inactive: inhibition [2] 1% | inhibition [3] 4% | outcome [5] | outcome [6] | outcome [7] | outcome [8]
active: growth inhibition [1] 80% | growth inhibition [4] 99%

Cc1[nH]c2c(C)cc(NS(C)(=O)=O)cc2c1C1CCN(CC2CCN(C(=O)/C=C/c3ccc(Cl)c(Cl)c3)CC2)CC1
inactive: inhibition [2] 33% | inhibition [3] 1% | outcome [5] | outcome [6] | outcome [7] | outcome [8]
active: growth inhibition [1] 99% | growth inhibition [4] 100%

COc1cccc(C=CC(=O)NC2CCC(CN3CCC(c4c[nH]c5ccccc45)CC3)CC2)c1OC (stereo unspecified)
inactive: growth inhibition [1] 40% | inhibition [2] 37% | inhibition [3] -1% | outcome [5] | outcome [6] | outcome [7] | outcome [8]
active: growth inhibition [4] 102%

Cc1ccc(C)c(N2CCN(Cc3ccccc3O)CC2)c1
inactive: inhibition [2] 11% | inhibition [3] 5% | outcome [5] | outcome [6] | outcome [7] | outcome [8]
active: growth inhibition [1] 90% | growth inhibition [4] 100%

COc1ccc(C=CC(=O)NC2CCC(CN3CCC(c4c[nH]c5ccccc45)CC3)CC2)cc1OC (stereo unspecified)
active: growth inhibition [1] 85% and 72% | growth inhibition [4] 100% and 101%
inactive: inhibition [2] 15% and 14% | inhibition [3] 1% and -1% | outcome [5] | outcome [6] | outcome [7] | outcome [8]

O=C(C=C1c2ccccc2-c2ccccc21)NC1CCC(CN2CCC(c3c[nH]c4ccccc34)CC2)CC1 (stereo unspecified)
21% (inactive) and 54% (active): inhibition [2]
inactive: inhibition [3] 4% and 1% | outcome [5] | outcome [6] | outcome [7] | outcome [8]
active: growth inhibition [1] 64% and 67% | growth inhibition [4] 102% and 99%

CCCCC/C=C/C(=O)NC1CCC(CN2CCC(c3c[nH]c4ccccc34)CC2)CC1 (stereo unspecified)
active: growth inhibition [4] 87%
inactive: growth inhibition [1] 11% | inhibition [2] 19% | inhibition [3] -1% | outcome [5] | outcome [6] | outcome [7] | outcome [8]

Cc1ccc(CC(C)NCC(O)c2cccc(C(F)(F)F)c2)c(C)c1 (stereo unspecified)
inactive: inhibition [2] 3% | inhibition [3] -1% | outcome [5] | outcome [6] | outcome [7] | outcome [8]
active: growth inhibition [1] 99% | growth inhibition [4] 99%

CCN(CC)CCN1C(=O)C(O)(c2ccccc2Cl)c2c1cc(C(N)=O)cc2C(F)(F)F (stereo unspecified)
active: growth inhibition [1] 86% | growth inhibition [4] 101%
inactive: inhibition [2] 16% | inhibition [3] -4% | outcome [5] | outcome [6] | outcome [7] | outcome [8]

O=C(/C=C/c1ccc(Cl)c(Cl)c1)N1CCC(CN2CCC(c3c(-c4ccc(F)cc4)[nH]c4ccccc34)CC2)CC1
inactive: inhibition [2] 19% | inhibition [3] -3% | outcome [5] | outcome [6] | outcome [7] | outcome [8]
active: growth inhibition [1] 98% | growth inhibition [4] 101%

CC[C@H]1CN2CC[C@@H]1C[C@H]2[C@H](O)c1cc(-c2ccc(Cl)c(Cl)c2)nc2ccc(O)cc12
active: growth inhibition [1] 99% | growth inhibition [4] 98%
inactive: inhibition [2] -8% | inhibition [3] -1% | outcome [5] | outcome [6] | outcome [7] | outcome [8]

COC(=O)c1sccc1NC(=S)NC1CCC(CN2CCC(c3c[nH]c4ccccc34)CC2)CC1 (stereo unspecified)
inactive: inhibition [2] 25% and 34% | inhibition [3] 0% and -1% | outcome [5] | outcome [6] | outcome [7] | outcome [8]
54% (active) and 49% (inactive): growth inhibition [1]
active: growth inhibition [4] 97% and 100%

Cc1cccc(C(=O)Nc2ccnc(N(C)C3CCN(CC(C)C)CC3)c2)c1
active: growth inhibition [4] 95%
inactive: growth inhibition [1] 6% | inhibition [2] 10% | inhibition [3] -2% | outcome [5] | outcome [6] | outcome [7] | outcome [8]

CN1C(=O)[C@H](NC(=O)[C@@H](Cc2ccccc2)NC(=S)Nc2ccccc2)N=C(c2ccccc2)c2ccccc21
active: growth inhibition [4] 86%
inactive: growth inhibition [1] 23% | inhibition [2] -8% | inhibition [3] -1% | outcome [5] | outcome [6] | outcome [7] | outcome [8]

CC[C@H]1CN2CC[C@H]1C[C@H]2[C@H](O)c1cc(-c2ccccc2C(F)(F)F)nc2ccc(OC)cc12
inactive: inhibition [2] -4% | inhibition [3] -5% | outcome [5] | outcome [6] | outcome [7] | outcome [8]
active: growth inhibition [1] 99% | growth inhibition [4] 98%

O=C(NCc1ccc(S(=O)(=O)N2CCC(CN3CCC(c4c[nH]c5ccccc45)CC3)CC2)s1)c1ccccc1
inactive: growth inhibition [1] 21% | inhibition [2] 32% | inhibition [3] 5% | outcome [5] | outcome [6] | outcome [7] | outcome [8]
active: growth inhibition [4] 92%

COc1cccc(O)c1CNCC(O)c1cccc(C(F)(F)F)c1 (stereo unspecified)
active: growth inhibition [1] 96% | growth inhibition [4] 98%
inactive: inhibition [2] 31% | inhibition [3] 4% | outcome [5] | outcome [6] | outcome [7] | outcome [8]

Cn1cc(CN2CCC(CCOC(c3ccccc3)c3ccccc3)CC2)cn1
active: growth inhibition [1] 100% | growth inhibition [4] 99%
inactive: inhibition [2] 27% | inhibition [3] -5% | outcome [5] | outcome [6] | outcome [7] | outcome [8]

CCN(Cc1ccccc1)CC(O)c1ccc(Cl)c(Cl)c1 (stereo unspecified)
inactive: inhibition [2] 2% | inhibition [3] 1% | outcome [5] | outcome [6] | outcome [7] | outcome [8]
active: growth inhibition [1] 71% | growth inhibition [4] 96%

Oc1ccc(Cl)cc1CN1CCC(CCOC(c2ccccc2)c2ccc(Cl)cc2)CC1 (stereo unspecified)
active: growth inhibition [1] 100% | growth inhibition [4] 98%
inactive: inhibition [2] 32% | inhibition [3] 2% | outcome [5] | outcome [6] | outcome [7] | outcome [8]

CNCCc1c(O)ccc2ccccc12
active: growth inhibition [4] 94%
inactive: growth inhibition [1] -1% | inhibition [2] 6% | inhibition [3] 2% | outcome [5] | outcome [6] | outcome [7] | outcome [8]

CC(Cc1ccc(SCCSc2ccccc2)cc1)NCC(O)c1cccc(Cl)c1 (stereo unspecified)
inactive: inhibition [2] 4% | inhibition [3] -7% | outcome [5] | outcome [6] | outcome [7] | outcome [8]
active: growth inhibition [1] 96% | growth inhibition [4] 98%

C#CCN1CCC2=C(C1)c1c(O)cc(C(C)C(C)CCc3ccc(F)cc3)cc1OC2(C)C (stereo unspecified)
inactive: inhibition [2] 10% | inhibition [3] 3% | outcome [5] | outcome [6] | outcome [7] | outcome [8]
active: growth inhibition [1] 99% | growth inhibition [4] 100%

O=C(NC1CCC(CN2CCC(c3c[nH]c4ccccc34)CC2)CC1)c1cc2ccccc2o1 (stereo unspecified)
inactive: growth inhibition [1] 14% | inhibition [2] 34% | inhibition [3] 4% | outcome [5] | outcome [6] | outcome [7] | outcome [8]
active: growth inhibition [4] 94%

COc1ccc(CN(C2CC2)C(C)C(=O)c2[nH]c(C)c(C(C)=O)c2C)cc1 (stereo unspecified)
active: growth inhibition [1] 64% | growth inhibition [4] 98%
inactive: inhibition [2] 40% | inhibition [3] -3% | outcome [5] | outcome [6] | outcome [7] | outcome [8]

CC[C@H]1CN2CC[C@H]1C[C@H]2[C@@H](O)c1cc(OCCCN(C)C)nc2ccc(OC)cc12
inactive: growth inhibition [1] 8% | inhibition [2] -7% | inhibition [3] -2% | outcome [5] | outcome [6] | outcome [7] | outcome [8]
active: growth inhibition [4] 99%

COC(=O)c1ccc(C[C@@H](C)NC[C@H](O)c2cccc(OCc3ccccc3)c2)cc1
active: growth inhibition [4] 86%
inactive: growth inhibition [1] 37% | inhibition [2] 11% | inhibition [3] 1% | outcome [5] | outcome [6] | outcome [7] | outcome [8]

Cc1ccc(/C=C/C(=O)NC2CCC(CN3CCC(c4c[nH]c5ccccc45)CC3)CC2)cc1C (stereo unspecified)
inactive: inhibition [2] 23% and 38% | inhibition [3] 8% and 4% | outcome [5] | outcome [6] | outcome [7] | outcome [8]
active: growth inhibition [1] 71% and 91% | growth inhibition [4] 100% and 101%

CCCCCCC(C)(C)c1cc(O)c2c3c(c(=O)oc2c1)CCN(Cc1ccccc1)C3
active: growth inhibition [1] 99% | growth inhibition [4] 100%
inactive: inhibition [2] 3% | inhibition [3] 6% | outcome [5] | outcome [6] | outcome [7] | outcome [8]

Cc1[nH]c2ccccc2c1C1CCN(CC2CCC(NC(=O)/C=C/c3ccc(Cl)c(Cl)c3)CC2)CC1 (stereo unspecified)
inactive: inhibition [2] 15% | inhibition [3] 1% | outcome [5] | outcome [6] | outcome [7] | outcome [8]
active: growth inhibition [1] 93% | growth inhibition [4] 101%

COc1ccc2[nH]cc(C3=CCN(Cc4ccccc4)CC3)c2c1
inactive: inhibition [3] -5% | outcome [5] | outcome [6] | outcome [7] | outcome [8]
active: growth inhibition [1] 84% | inhibition [2] 51% | growth inhibition [4] 90%

COc1ccc(OC)c(C(O)CNC(C)C)c1 (stereo unspecified)
active: growth inhibition [4] 96%
inactive: growth inhibition [1] -2% | inhibition [2] 3% | inhibition [3] -9% | outcome [5] | outcome [6] | outcome [7] | outcome [8]

O=C(c1cc(C(F)(F)F)cc(C(F)(F)F)c1)N1CC[C@H](CCN2CCC3(CC2)C(=O)NCN3c2ccccc2)C[C@H]1Cc1ccc(Cl)c(Cl)c1
active: growth inhibition [1] 77% | growth inhibition [4] 100%
inactive: inhibition [2] 19% | inhibition [3] -4% | outcome [5] | outcome [6] | outcome [7] | outcome [8]

COC(=O)c1ccc(CC(C)NCC(O)c2cccc3ccccc23)cc1 (stereo unspecified)
active: growth inhibition [1] 82% | growth inhibition [4] 96%
inactive: inhibition [2] 3% | inhibition [3] 4% | outcome [5] | outcome [6] | outcome [7] | outcome [8]

COC(=O)c1ccc(CC(C)NCC(O)c2ccc3ccc4ccccc4c3c2)cc1 (stereo unspecified)
inactive: inhibition [2] 21% | inhibition [3] -2% | outcome [5] | outcome [6] | outcome [7] | outcome [8]
active: growth inhibition [1] 97% | growth inhibition [4] 100%
